Results filed as inconclusive are left out. Active and inactive are the calls of the source. The calls were made as follows, unless noted: active = hit-call score of the fitted dose curve at least 0.9, where 1 is the maximum; inactive = score below 0.9.

The target in assay [1] is human RAR-related Orphan Receptor beta (RORb), RORB (gene 6096) (UniProt Q92753). The assay can be described thus: ATG_RORb_TRANS: Attagene TRANS-FACTORIAL HepG2 Assay for human RAR-related Orphan Receptor beta (RORb) (AID 2283010; active = hit-call score of the fitted dose curve at least 0.9, where 1 is the maximum). An outline of the steps: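 HepG2 cells were transiently transfected with multiplexed GAL4-UAS reporter units expressing chimeric nuclear receptor–GAL4 proteins, then dosed for 24 h. Reporter mRNA was quantified by RT-PCR with fluorescent labelling and capillary electrophoresis; gain of signal was fitted relative to DMSO.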

Assay [2] deals with Retinoic acid receptor RXR-alpha (Homo sapiens) (UniProt P19793). The assay can be described thus: ATG_RXRa_TRANS: Attagene TRANS-FACTORIAL HepG2 Assay for human Retinoid X Receptor alpha (RXRa) (AID 2283012; active = hit-call score of the fitted dose curve at least 0.9, where 1 is the maximum). An outline of the steps:
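HepG2 cells transiently transfected with multiplexed GAL4-UAS reporter units and chimeric NR-GAL4 fusions, dosed 24 h. Reporter mRNA measured by RT-PCR, FAM labelling, HpaI digestion and capillary electrophoresis; gain-of-signal fitted relative to DMSO baseline.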

The target of assay [3] is human Vitamin D Receptor (VDR), VDR (gene 7421) (UniProt P11473). The assay can be described thus: ATG_VDR_TRANS: Attagene TRANS-FACTORIAL HepG2 Assay for human Vitamin D Receptor (VDR) (AID 2283022; active = hit-call score of the fitted dose curve at least 0.9, where 1 is the maximum). An outline of the steps:
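HepG2 cells were transiently transfected with multiple GAL4-UAS reporter units, so signal reflects exogenous chimeric receptor-Gal4 activity. After 24 h compound exposure, reporter mRNA was measured by RT-PCR, fluorescent labelling and capillary electrophoresis, fitted for gain of signal versus DMSO.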

The target of assay [4] is human RAR-related Orphan Receptor gamma (RORg), RORC (gene 6097) (UniProt P51449). Briefly: ATG_RORg_TRANS: Attagene TRANS-FACTORIAL HepG2 Assay for human RAR-related Orphan Receptor gamma (RORg) (AID 2283011; active = hit-call score of the fitted dose curve at least 0.9, where 1 is the maximum). In outline:
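Readout: reporter transcript induction (RT-PCR, fluorescent primer extension, capillary electrophoresis) after 24 h compound exposure of transiently transfected HepG2 cells carrying a RORg-Gal4 chimera and GAL4-UAS reporters; DMSO served as baseline, with increasing signal fitted.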

The target in assay [5] is human Retinoid X Receptor beta (RXRb), RXRB (gene 6257) (UniProt P28702). Briefly: ATG_RXRb_TRANS: Attagene TRANS-FACTORIAL HepG2 Assay for human Retinoid X Receptor beta (RXRb) (AID 2283013; active = hit-call score of the fitted dose curve at least 0.9, where 1 is the maximum). In outline:
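HepG2 cells transiently transfected with multiplexed reporter units driven by GAL4-UAS and exogenous chimeric NR-Gal4 proteins; treated 24 h. Reporter mRNA measured by RT-PCR, 6-FAM labelling and capillary electrophoresis; gain-of-signal fitted versus DMSO baseline.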

Read-out in assay [6]: E-selectin (Homo sapiens) (UniProt P16581)
The assay can be described thus: BSK_3C_Eselectin: BioMAP Diversity Plus: 3C Assay for Eselectin Biomarker Activity (AID 2283015).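 Also: cell surface E-selectin protein quantified by ELISA 24 h after dosing.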 The settings on record: primary human endothelial cells (HUVEC); actives raise or lower the signal. An outline of the steps: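 Primary human umbilical vein endothelial cells (3C system) were dosed with chemical and cell-surface E-selectin measured by ELISA 24 h later. Bidirectional curve fitting used DMSO as negative control and baseline.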

Read-out in assay [7]: Interleukin-1 alpha (IL1a), IL1A (gene 3552)
The assay can be described thus: BSK_BE3C_IL1a: BioMAP Diversity Plus: BE3C Assay for Interleukin-1 alpha (IL1a) Biomarker Activity (AID 2283016). The conditions noted are these: primary human bronchial epithelial cells; actives raise or lower the signal. An outline of the steps: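 Human primary bronchial epithelial cells (BE3C system) were dosed with compound and IL-1a measured by ELISA 24 h later. Activity was fitted bidirectionally against DMSO baseline; cytotoxicity was tracked in parallel cultures by SRB total-protein staining.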

Read-out in assay [8]: Monocyte Chemoattractant Protein-1 (MCP1), CCL2 (gene 6347)
The assay can be described thus: BSK_3C_MCP1: BioMAP Diversity Plus: 3C Assay for Monocyte Chemoattractant Protein-1 (MCP1) Biomarker Activity (AID 2283017). The settings on record: primary human endothelial cells (HUVEC); actives raise or lower the signal. An outline of the steps: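 Primary human umbilical vein endothelial cells (3C system) were exposed to test chemical for 24 h, after which MCP-1 was quantified by ELISA. Activity was fitted bidirectionally against DMSO as negative control and baseline.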

Read-out in assay [9]: Monocyte Chemoattractant Protein-1 (MCP1), CCL2 (gene 6347)
Briefly: BSK_4H_MCP1: BioMAP Diversity Plus: 4H Assay for Monocyte Chemoattractant Protein-1 (MCP1) Biomarker Activity (AID 2283018). The conditions noted are these: primary human endothelial cells (HUVEC); actives raise or lower the signal. An outline of the steps: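 Human umbilical vein endothelial cells (4H system) dosed with chemical; MCP-1 measured by ELISA 24 h after dosing. Bidirectional curve fitting against DMSO negative control as baseline; parallel SRB total-protein staining tracks overt cytotoxicity.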

Read-out in assay [10]: Human Leukocyte Antigen - DR isotype (HLADR), HLA-DRA (gene 3122)
The assay can be described thus: BSK_3C_HLADR: BioMAP Diversity Plus: 3C Assay for Human Leukocyte Antigen - DR isotype (HLADR) Biomarker Activity (AID 2283019). The settings on record: primary human endothelial cells (HUVEC); actives raise or lower the signal. An outline of the steps: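 Primary human umbilical vein endothelial cells (3C system) were dosed with compound and cell-surface HLA-DR was quantified by ELISA at 24 h. Activity was fitted bidirectionally against DMSO as negative control and baseline.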

Read-out in assay [11]: Interleukin-8 (IL8), CXCL8 (gene 3576)
Briefly: BSK_3C_IL8: BioMAP Diversity Plus: 3C Assay for Interleukin-8 (IL8) Biomarker Activity (AID 2283020). The conditions noted are these: primary human endothelial cells (HUVEC); actives raise or lower the signal. An outline of the steps:
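Primary human umbilical vein endothelial cells (3C system) were exposed to test chemical for 24 h, then IL-8 was quantified by ELISA. Responses were fitted bidirectionally against DMSO vehicle as baseline.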

Read-out in assay [12]: Monokine induced gamma interferon (MIG), CXCL9 (gene 4283)
Briefly: BSK_3C_MIG: BioMAP Diversity Plus: 3C Assay for Monokine induced gamma interferon (MIG) Biomarker Activity (AID 2283021). The conditions noted are these: primary human endothelial cells (HUVEC); actives raise or lower the signal. In outline:
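Primary human umbilical vein endothelial cells in the 3C system were exposed to chemical for 24 h, after which MIG was quantified by ELISA. Activity was fitted bidirectionally against DMSO as negative control and baseline.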

Assay [13] in a line: BSK_3C_SRB: Viability Assessment in the BioMAP Diversity Plus: 3C Assay (AID 2283023).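 Also: fitted both ways against DMSO so a hit may be signal rise or drop.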 The conditions noted are these: primary human endothelial cells (HUVEC). An outline of the steps: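 Primary human umbilical vein endothelial cells in the 3C system were read 24 h after compound dosing. Total protein was stained with 0.1% sulforhodamine B after 10% TCA fixation and read at 560 nm, with bidirectional fitting against DMSO as baseline.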

Read-out in assay [14]: Matrix Metallopeptidase 1 (MMP1), MMP1 (gene 4312)
The assay can be described thus: BSK_BE3C_MMP1: BioMAP Diversity Plus: BE3C Assay for Matrix Metallopeptidase 1 (MMP1) Biomarker Activity (AID 2283024). The conditions noted are these: primary human bronchial epithelial cells; actives raise or lower the signal. In outline: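 Primary human bronchial epithelial cells were dosed with test chemicals, and MMP1 levels were measured by ELISA 24 h later. Data were fitted bidirectionally against DMSO as the negative control and activity baseline.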

Read-out in assay [15]: Pselectin, SELP (gene 6403)
The assay can be described thus: BSK_4H_Pselectin: BioMAP Diversity Plus: 4H Assay for Pselectin Biomarker Activity (AID 2283026). The settings on record: primary human endothelial cells (HUVEC); actives raise or lower the signal. An outline of the steps: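 Primary human umbilical vein endothelial cells were exposed to test chemical for 24 h, then cell-surface P-selectin was quantified by ELISA. Activity was fitted bidirectionally against DMSO as negative control and baseline.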

A short description of assay [16]: BSK_4H_SRB: Viability Assessment in the BioMAP Diversity Plus: 4H Assay (AID 2283027).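 Also: cells exposed to compound for 24 h before staining.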 The settings on record: primary human endothelial cells (HUVEC). An outline of the steps: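 Human umbilical vein endothelial cells were dosed with chemical and, after 24 h, fixed with 10% TCA, stained with 0.1% sulforhodamine B, and read at 560 nm to give total protein as a cytotoxicity measure. Bidirectional fitting relative to DMSO control.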

Read-out in assay [17]: Thrombomodulin, THBD (gene 7056)
The assay can be described thus: BSK_3C_Thrombomodulin: BioMAP Diversity Plus: 3C Assay for Thrombomodulin Biomarker Activity (AID 2283029). The conditions noted are these: primary human endothelial cells (HUVEC); actives raise or lower the signal. An outline of the steps:
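Primary human umbilical vein endothelial cells (3C system) were exposed to chemical for 24 h, then thrombomodulin levels were measured by ELISA. Activity was fitted bidirectionally against the DMSO negative control as baseline.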

Read-out in assay [18]: Urokinase-type plasminogen activator receptor (uPAR), PLAUR (gene 5329)
Briefly: BSK_4H_uPAR: BioMAP Diversity Plus: 4H Assay for Urokinase-type plasminogen activator receptor (uPAR) Biomarker Activity (AID 2283030). The settings on record: primary human endothelial cells (HUVEC); actives raise or lower the signal. In outline:
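Primary human umbilical vein endothelial cells were exposed to chemical for 24 h before cell-surface uPAR was quantified by ELISA. Activity was fitted bidirectionally against the DMSO negative control baseline.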

Assay [19] addresses human Thyroid Receptor alpha (THRa1), THRA (gene 7067) (UniProt P10827). The assay can be described thus: ATG_THRa1_TRANS: Attagene TRANS-FACTORIAL HepG2 Assay for human Thyroid Receptor alpha (THRa1) (AID 2283014; active = hit-call score of the fitted dose curve at least 0.9, where 1 is the maximum). In outline:
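HepG2 cells transiently transfected with multiplexed GAL4-UAS reporter units for exogenous chimeric THRa1-Gal4; reporter mRNA measured 24 h after dosing by RT-PCR, 6-FAM labelling, HpaI digestion and capillary electrophoresis. Gain-of-signal fitted versus DMSO baseline.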

Chain of E-selectin (Homo sapiens) (P16581 whole entry, looked up): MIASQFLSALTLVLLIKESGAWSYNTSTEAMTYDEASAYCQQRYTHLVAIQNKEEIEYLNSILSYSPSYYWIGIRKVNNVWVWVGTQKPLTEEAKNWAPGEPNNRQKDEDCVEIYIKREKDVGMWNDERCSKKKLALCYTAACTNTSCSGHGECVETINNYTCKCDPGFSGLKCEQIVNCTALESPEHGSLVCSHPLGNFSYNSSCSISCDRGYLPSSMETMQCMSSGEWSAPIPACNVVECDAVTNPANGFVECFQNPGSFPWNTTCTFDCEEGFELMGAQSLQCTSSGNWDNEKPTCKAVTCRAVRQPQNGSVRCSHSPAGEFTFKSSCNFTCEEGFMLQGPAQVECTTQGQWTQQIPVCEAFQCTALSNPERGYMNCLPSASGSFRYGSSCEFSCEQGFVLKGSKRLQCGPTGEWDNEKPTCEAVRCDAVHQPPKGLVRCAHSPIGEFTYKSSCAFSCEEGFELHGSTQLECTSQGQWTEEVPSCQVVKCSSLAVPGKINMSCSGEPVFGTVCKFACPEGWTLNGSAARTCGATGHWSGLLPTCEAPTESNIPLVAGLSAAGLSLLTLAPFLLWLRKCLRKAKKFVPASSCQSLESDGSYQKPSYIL
Chain of human RAR-related Orphan Receptor beta (RORb), RORB (gene 6096) (Q92753 whole entry, looked up, the tested form may be a part): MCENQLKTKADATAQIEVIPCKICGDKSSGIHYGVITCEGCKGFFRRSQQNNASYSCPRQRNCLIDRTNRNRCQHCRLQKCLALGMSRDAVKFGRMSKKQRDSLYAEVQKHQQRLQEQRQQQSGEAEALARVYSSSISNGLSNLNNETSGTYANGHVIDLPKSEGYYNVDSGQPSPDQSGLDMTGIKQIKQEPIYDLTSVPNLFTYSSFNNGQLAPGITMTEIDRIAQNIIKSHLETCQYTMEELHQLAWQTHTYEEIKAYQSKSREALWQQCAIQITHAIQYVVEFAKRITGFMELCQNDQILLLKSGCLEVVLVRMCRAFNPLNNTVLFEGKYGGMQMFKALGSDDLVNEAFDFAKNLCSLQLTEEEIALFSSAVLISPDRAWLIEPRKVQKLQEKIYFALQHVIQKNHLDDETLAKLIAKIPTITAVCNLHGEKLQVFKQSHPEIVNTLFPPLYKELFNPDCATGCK
Chain of human Vitamin D Receptor (VDR), VDR (gene 7421) (P11473 whole entry, looked up, the tested form may be a part): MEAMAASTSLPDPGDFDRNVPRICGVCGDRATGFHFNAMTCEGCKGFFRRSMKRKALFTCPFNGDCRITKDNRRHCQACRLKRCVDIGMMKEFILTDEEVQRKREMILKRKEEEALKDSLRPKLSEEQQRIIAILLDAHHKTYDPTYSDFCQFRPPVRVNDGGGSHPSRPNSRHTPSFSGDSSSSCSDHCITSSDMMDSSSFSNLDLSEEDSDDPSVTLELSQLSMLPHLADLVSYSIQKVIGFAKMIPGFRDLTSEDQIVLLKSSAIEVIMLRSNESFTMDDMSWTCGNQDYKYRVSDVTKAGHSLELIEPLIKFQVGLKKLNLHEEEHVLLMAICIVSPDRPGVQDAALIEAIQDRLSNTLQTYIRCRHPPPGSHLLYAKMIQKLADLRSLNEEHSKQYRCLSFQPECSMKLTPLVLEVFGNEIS
Chain of Retinoic acid receptor RXR-alpha (Homo sapiens) (P19793 whole entry, looked up, the tested form may be a part): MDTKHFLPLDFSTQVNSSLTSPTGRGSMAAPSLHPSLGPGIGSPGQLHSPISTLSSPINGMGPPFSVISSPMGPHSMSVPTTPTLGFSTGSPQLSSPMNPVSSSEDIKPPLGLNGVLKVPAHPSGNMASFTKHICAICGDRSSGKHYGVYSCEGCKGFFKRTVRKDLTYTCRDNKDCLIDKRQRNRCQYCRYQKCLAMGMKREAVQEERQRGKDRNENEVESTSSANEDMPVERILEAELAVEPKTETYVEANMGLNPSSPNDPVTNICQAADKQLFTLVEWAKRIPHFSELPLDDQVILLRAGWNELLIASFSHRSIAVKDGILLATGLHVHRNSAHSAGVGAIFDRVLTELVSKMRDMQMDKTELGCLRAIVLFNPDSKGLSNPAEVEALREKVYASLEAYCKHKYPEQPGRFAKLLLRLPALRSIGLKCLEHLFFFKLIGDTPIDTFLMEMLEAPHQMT
Chain of human Retinoid X Receptor beta (RXRb), RXRB (gene 6257) (P28702 whole entry, looked up, the tested form may be a part): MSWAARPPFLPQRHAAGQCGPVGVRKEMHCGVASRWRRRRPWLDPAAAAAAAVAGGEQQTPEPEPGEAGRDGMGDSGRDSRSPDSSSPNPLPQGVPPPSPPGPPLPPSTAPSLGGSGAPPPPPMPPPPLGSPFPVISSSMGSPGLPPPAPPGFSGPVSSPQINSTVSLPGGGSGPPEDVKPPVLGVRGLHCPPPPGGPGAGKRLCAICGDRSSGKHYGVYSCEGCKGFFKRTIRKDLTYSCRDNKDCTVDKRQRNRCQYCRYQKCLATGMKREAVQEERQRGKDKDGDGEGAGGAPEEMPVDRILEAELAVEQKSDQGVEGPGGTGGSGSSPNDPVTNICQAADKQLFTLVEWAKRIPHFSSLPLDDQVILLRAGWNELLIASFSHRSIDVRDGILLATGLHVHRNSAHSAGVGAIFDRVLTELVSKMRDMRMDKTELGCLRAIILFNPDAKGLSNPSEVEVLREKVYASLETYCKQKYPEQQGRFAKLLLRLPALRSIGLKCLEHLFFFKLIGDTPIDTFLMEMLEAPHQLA
Chain of human Thyroid Receptor alpha (THRa1), THRA (gene 7067) (P10827 whole entry, looked up, the tested form may be a part): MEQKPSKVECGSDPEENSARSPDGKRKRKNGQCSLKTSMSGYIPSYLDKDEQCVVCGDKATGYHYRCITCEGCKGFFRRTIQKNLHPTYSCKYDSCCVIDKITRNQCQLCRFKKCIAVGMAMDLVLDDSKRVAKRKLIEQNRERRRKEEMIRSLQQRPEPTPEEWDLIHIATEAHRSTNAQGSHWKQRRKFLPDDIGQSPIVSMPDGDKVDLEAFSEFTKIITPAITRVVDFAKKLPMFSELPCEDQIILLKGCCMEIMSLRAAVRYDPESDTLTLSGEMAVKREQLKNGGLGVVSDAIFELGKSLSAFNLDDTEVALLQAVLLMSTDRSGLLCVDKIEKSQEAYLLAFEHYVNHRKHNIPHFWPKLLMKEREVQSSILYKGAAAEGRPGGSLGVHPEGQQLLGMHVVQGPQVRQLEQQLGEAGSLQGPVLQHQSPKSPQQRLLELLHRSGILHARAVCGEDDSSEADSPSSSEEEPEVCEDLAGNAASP
Chain of human RAR-related Orphan Receptor gamma (RORg), RORC (gene 6097) (P51449 whole entry, looked up, the tested form may be a part): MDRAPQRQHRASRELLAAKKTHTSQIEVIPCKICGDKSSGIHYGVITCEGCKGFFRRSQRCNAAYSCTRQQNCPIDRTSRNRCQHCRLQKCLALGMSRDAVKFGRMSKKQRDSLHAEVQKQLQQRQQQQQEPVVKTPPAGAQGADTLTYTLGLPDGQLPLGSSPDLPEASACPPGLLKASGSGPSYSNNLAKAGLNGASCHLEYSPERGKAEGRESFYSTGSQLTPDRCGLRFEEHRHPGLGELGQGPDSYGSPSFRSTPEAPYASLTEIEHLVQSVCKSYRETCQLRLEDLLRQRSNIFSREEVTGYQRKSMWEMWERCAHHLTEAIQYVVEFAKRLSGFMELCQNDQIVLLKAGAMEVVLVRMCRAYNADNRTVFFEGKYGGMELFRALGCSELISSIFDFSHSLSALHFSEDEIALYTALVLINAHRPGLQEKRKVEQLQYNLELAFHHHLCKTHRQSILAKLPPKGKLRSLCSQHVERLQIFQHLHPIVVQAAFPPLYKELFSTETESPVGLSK

`CCc1cc(Cc2cc(CC)c(N)c(CC)c2)cc(CC)c1N`: the call in assay [1], in assay [2] and in assay [3] was inactive.
For `NCC(F)(F)C(F)(F)C(F)(F)C(F)(F)C(F)(F)C(F)(F)F`, the molecule was called inactive in assay [4], in [2], in assay [5], in [6], in assay [7] and in assay [8]. In addition, the result in assay [9], in assay [10], in assay [11], in assay [12], in [3] and in [13] was inactive. Besides, the outcome in [14], in assay [15], in [16], in assay [17] and in assay [18] was inactive.
For the molecule `O=C(O)CCC(F)(F)C(F)(F)C(F)(F)F`, the outcome in assay [1], in [2], in assay [5], in assay [6], in assay [7] and in [8] was inactive. Also, the outcome in [9], in [10], in [11], in assay [12], in assay [3] and in assay [13] was inactive. Moreover, the outcome in [14], in [15], in assay [16], in [17] and in assay [18] was inactive.
By AC50 is commonly meant the concentration at which the activity in the assay is half-maximal. Consider `C[C@]12CC[C@H]3C(=CCc4cc(O)ccc43)[C@@H]1CCC2=O`, for which the molecule was classed as inactive in assay [1], in assay [2], in [19], in [6], in [7] and in assay [8]. Further, the outcome in assay [9], in assay [11], in assay [3], in assay [13], in assay [14] and in assay [15] was inactive. For the same molecule, the result in assay [16], in assay [17] and in [18] was inactive. In [10], the AC50 was 20 µM (active).
